For test [1], the target named is T1, 3-phosphoinositide-dependent protein kinase 1 (Homo sapiens) (UniProt O15530).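 Note: values are mean inhibition of PDK1.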
T1 sequence (whole entry): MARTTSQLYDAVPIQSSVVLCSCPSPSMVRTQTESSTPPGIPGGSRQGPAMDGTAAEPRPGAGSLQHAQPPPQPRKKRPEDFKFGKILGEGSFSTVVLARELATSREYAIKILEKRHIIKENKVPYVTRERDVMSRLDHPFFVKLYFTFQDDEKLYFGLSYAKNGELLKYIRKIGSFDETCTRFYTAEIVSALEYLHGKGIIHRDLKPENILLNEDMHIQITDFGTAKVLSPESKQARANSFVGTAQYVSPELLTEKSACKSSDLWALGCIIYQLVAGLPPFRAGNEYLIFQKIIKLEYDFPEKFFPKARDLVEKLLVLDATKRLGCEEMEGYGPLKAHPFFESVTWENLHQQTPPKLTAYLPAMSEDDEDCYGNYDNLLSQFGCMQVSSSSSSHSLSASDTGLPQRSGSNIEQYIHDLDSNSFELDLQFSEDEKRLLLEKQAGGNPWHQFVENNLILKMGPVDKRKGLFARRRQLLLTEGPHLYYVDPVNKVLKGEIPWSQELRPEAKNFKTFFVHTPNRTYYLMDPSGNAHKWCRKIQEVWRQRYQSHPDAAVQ
The settings on record: at 0.1 µM.

In test [2] the target is cAMP-dependent protein kinase catalytic subunit alpha (Homo sapiens) (UniProt P17612). The settings on record: at 0.1 µM.
Test [3] has the same target. Particulars: at 1 µM.
Test [4] has as its target Protein kinase C alpha type (Homo sapiens) (UniProt P17252). Particulars: at 0.1 µM.
Test [5] shares this target. The settings on record: at 1 µM.
In test [6] the target is Protein kinase C beta type (Homo sapiens) (UniProt P05771). Particulars: at 0.1 µM.
Chain of Protein kinase C beta type (Homo sapiens) (P05771 2-671 limits assumed): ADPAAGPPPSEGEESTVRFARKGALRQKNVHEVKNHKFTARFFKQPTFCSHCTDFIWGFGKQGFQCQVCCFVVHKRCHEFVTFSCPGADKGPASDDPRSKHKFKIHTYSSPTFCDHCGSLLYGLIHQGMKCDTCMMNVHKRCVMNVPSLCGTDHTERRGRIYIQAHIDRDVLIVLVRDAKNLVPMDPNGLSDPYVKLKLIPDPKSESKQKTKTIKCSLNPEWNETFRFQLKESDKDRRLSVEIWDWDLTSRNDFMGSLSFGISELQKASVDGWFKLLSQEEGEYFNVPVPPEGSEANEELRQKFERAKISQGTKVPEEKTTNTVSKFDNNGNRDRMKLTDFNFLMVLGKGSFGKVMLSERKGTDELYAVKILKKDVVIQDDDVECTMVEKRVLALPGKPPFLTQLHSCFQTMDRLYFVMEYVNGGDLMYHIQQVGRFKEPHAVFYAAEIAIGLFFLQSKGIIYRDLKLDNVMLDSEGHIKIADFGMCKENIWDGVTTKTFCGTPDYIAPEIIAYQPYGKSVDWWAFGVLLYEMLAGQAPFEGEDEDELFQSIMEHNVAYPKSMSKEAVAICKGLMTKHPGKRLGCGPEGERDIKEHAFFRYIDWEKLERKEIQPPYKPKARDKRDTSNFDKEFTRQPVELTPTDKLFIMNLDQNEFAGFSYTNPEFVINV
The target is the same in test [7]. The settings on record: at 1 µM.
Test [8] has as its target Protein kinase C eta type (Homo sapiens) (UniProt P24723). The settings on record: at 0.1 µM.
Test [9] shares this target. Particulars: at 1 µM.
The target of test [10] is Protein kinase C gamma type (Homo sapiens) (UniProt P05129). The settings on record: at 0.1 µM.
Test [11] has the same target. The settings on record: at 1 µM.
In test [12] the target is T2, Protein kinase C iota type (Homo sapiens) (UniProt P41743).
T2 sequence (whole entry): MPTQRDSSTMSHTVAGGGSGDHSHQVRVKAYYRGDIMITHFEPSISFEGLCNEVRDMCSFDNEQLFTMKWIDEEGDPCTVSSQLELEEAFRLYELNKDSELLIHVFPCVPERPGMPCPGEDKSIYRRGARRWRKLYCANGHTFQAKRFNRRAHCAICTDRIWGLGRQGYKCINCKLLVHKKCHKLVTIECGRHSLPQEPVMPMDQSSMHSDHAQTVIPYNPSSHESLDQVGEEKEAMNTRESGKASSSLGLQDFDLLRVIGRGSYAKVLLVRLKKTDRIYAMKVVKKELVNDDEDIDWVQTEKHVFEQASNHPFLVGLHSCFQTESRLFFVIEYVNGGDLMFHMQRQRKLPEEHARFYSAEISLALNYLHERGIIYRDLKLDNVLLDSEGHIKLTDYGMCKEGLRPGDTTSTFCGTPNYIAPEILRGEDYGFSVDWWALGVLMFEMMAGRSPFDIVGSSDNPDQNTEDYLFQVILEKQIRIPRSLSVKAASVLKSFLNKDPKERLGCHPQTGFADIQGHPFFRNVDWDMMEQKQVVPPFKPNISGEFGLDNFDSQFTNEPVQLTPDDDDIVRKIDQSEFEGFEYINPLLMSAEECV
The settings on record: at 0.1 µM.

In test [13] the target is T2, Protein kinase C iota type (Homo sapiens). The settings on record: at 1 µM.
The target of test [14] is Protein kinase C theta type (Homo sapiens) (UniProt Q04759). Particulars: at 0.1 µM.
Chain of Protein kinase C theta type (Homo sapiens) (Q04759 whole entry, looked up): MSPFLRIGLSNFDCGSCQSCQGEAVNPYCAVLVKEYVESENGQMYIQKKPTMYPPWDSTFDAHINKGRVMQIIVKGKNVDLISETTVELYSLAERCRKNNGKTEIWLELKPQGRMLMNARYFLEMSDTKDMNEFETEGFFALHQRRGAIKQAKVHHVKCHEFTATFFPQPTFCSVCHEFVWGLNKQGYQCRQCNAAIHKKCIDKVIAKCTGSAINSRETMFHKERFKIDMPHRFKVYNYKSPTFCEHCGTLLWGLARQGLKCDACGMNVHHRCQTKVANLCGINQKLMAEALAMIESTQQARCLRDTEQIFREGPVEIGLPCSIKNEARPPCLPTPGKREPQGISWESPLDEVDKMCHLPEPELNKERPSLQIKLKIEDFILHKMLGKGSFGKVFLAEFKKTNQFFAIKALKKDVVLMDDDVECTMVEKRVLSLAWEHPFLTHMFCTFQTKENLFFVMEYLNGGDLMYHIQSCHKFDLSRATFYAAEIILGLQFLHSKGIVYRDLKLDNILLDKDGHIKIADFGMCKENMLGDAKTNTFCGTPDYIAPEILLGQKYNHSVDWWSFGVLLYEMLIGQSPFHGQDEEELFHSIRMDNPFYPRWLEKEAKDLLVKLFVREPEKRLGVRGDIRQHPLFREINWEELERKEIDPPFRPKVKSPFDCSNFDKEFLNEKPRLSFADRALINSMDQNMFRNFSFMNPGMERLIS
For test [15] the target is unchanged. The settings on record: at 1 µM.
In test [16] the target is Protein kinase C beta type (Homo sapiens) (UniProt P05771). The settings on record: at 0.1 µM. The source holds these as a separate data set.
For test [17] the target is unchanged. The settings on record: at 1 µM. The source holds these as a separate data set.
Test [18] addresses T3, Serine/threonine-protein kinase D1 (Homo sapiens) (UniProt Q15139).
T3 sequence (whole entry): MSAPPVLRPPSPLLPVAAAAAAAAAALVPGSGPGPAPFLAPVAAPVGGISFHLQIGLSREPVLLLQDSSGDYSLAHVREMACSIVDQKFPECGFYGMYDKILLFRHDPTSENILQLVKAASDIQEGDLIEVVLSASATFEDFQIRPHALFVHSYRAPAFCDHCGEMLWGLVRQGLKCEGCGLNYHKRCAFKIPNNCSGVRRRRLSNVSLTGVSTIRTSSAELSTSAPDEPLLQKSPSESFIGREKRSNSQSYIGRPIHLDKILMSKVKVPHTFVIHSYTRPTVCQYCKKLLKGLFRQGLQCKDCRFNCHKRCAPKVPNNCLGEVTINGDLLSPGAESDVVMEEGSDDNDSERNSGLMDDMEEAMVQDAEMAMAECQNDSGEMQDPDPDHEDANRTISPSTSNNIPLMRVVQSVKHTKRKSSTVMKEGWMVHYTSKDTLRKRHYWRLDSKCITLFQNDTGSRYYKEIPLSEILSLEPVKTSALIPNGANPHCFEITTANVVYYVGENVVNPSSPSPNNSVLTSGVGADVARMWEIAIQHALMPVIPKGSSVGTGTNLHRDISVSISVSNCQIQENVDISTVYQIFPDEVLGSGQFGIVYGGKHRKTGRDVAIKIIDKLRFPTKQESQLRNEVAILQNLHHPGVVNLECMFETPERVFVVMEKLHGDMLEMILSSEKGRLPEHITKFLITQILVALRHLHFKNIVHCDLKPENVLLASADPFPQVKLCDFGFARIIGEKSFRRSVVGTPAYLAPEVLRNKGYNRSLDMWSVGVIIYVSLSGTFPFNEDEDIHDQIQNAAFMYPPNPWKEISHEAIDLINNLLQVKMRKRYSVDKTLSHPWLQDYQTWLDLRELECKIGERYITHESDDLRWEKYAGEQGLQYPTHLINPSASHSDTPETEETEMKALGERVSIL
Particulars: at 0.1 µM.

In test [19] the target is T3, Serine/threonine-protein kinase D1 (Homo sapiens). The settings on record: at 1 µM.
Test [20] deals with T4, Serine/threonine-protein kinase D2 (Homo sapiens) (UniProt Q9BZL6).
T4 sequence (whole entry): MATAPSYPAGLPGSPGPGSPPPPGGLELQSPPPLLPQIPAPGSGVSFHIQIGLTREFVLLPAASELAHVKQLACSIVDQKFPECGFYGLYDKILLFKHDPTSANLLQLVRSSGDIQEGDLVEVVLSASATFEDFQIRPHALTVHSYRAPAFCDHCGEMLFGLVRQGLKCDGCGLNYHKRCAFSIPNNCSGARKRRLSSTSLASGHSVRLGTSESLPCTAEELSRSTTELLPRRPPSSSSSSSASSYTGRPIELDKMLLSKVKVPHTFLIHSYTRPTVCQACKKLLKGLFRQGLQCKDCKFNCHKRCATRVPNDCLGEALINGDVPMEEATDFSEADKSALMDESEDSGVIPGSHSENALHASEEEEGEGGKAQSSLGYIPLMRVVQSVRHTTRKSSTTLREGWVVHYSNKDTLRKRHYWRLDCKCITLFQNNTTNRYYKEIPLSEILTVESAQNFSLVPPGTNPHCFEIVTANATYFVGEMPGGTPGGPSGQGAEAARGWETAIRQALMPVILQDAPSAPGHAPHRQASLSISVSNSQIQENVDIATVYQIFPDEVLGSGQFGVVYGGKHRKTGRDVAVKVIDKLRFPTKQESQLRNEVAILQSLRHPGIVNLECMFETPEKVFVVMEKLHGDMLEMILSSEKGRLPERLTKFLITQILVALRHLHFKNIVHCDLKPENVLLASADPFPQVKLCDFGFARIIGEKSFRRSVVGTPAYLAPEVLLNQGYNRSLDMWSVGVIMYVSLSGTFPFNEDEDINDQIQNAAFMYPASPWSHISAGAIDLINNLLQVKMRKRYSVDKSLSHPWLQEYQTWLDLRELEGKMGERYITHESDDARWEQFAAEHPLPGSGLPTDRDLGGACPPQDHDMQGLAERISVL
Particulars: at 0.1 µM.

Several values for one entry are separate records, joined by “and”; a condition that tells them apart may be missing. Equal entries are not always repeated.

Chain of Protein kinase C eta type (Homo sapiens) (P24723 whole entry): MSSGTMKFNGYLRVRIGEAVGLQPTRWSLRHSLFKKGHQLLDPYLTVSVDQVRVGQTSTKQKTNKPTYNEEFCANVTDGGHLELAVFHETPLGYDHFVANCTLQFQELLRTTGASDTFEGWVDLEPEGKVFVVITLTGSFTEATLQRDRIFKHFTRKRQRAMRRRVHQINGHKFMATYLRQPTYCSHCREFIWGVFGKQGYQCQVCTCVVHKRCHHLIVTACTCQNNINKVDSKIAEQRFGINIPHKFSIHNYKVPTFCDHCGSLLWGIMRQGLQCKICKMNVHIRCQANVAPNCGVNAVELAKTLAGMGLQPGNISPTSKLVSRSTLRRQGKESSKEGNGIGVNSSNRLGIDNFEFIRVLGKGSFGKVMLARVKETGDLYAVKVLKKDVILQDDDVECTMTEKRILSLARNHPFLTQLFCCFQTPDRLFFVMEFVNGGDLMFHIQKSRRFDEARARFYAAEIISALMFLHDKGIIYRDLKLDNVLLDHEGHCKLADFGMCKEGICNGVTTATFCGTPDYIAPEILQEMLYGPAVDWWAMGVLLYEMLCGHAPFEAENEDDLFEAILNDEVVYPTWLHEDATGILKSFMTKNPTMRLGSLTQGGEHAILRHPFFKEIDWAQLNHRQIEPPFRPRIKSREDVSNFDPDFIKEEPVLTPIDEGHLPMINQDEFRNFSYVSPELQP

By inhibition is commonly meant the relative decrease from the control value, in per cent. Turning to `N#Cc1cccc(Nc2ncc(-c3ccccc3)o2)c1`, the inhibition in test [1] is 0.43%; in test [2], 0.96%; in test [3] it was 1.68%; in test [4], -0.44%; in [5], 0.37%; in [6], 0.7%. Further, the inhibition was 2.96% in test [7]; 0.23% in test [8]; 2% in test [9]; -0.01% in [10]; 5.3% in test [11]; 0.25% in test [12]. The inhibition was 0.06% in test [13]; 1.33% in test [14]; 3.57% in [15]; 0.6% in test [16]; 1.2% in test [17]; 5.32% in [18]. Besides, the inhibition in test [19] turned out to be 2.44%; in [20] it was 1.97%.
For `Nc1nccc(-c2c(-c3ccc(F)cc3)ncn2C2CCNCC2)n1`, the inhibition in test [1] is -3.23% and 1.39%; in test [2], -0.37% and 3.2%; in test [3], 20.2% and 30.2%; in test [4], 1.33% and 2.68%; in [5], 21.7% and 29%; in test [6], 1.41% and 3.25%. Further, the inhibition in [7] is 17.9% and 21.4%; in test [8], -2.01% and 0.32%; in test [9], 0.29% and 1.78%; in [10], -1.71% and 0.92%; in [11], 8.84% and 8.7%; in test [12], -1.01% and 0.25%. For the same molecule, the inhibition is 0.48% and 1.35% in test [13]; -1.64% and -0.14% in test [14]; -0.41% and 0.45% in test [15]; 3.39% and 5.75% in test [16]; 28.4% and 33.6% in [17]; -0.71% and 3.19% in [18]. Besides, the inhibition in test [19] is 26.6% and 34.1%; in test [20], -0.79% and 3.35%.
As for `Nc1nonc1-c1nc2cnccc2n1C1CC1`, the inhibition in test [1] is 2.07% and 2.38%; in test [2] it was 5.45% and 2.09%; in [3] it was 36.2% and 35.9%; in test [4] it was 1.78% and -0.98%; in test [5], 15.7% and 16.9%; in [6], 45% and 47.9%. Besides, the inhibition is 68.3% and 74.8% in [7]; 45.9% and 49.3% in test [8]; 88.8% and 90.8% in [9]; 3.3% and 3.29% in test [10]; 16.4% and 14.8% in test [11]; 1.95% and 3.2% in test [12]. Besides, the inhibition is 14.8% and 15.6% in test [13]; 8.24% and 7.85% in test [14]; 38.7% and 40.1% in test [15]; 7.25% and 6.7% in test [16]; 31.2% and 31.3% in test [17]; 4% and 0.29% in [18]. Besides, the inhibition was 22.3% and 23.2% in test [19]; 4% and 0.3% in test [20].

For the origin of these results see ChEMBL document CHEMBL1961873, “Compounds: GSK PKIS; Assays: Nanosyn kinase panel” (2012).
